Article PMC5540273 (PLoS ONE, 2017)

Experiments:
Settings in all cases: concentration: 1 μM, replicates: in singlicate; n = 1
ADCK4 = tested on: ADCK4
AKT1 = tested on: AKT1
AKT2 = tested on: AKT2
AKT3 = tested on: AKT3
ALK = tested on: ALK
AMPK-alpha1 = tested on: T1, AMPK-alpha1
T1 construct: gene PRKAA1

AMPK-alpha2 = tested on: T2, AMPK-alpha2
T2 construct: gene PRKAA2

ANKK1 = tested on: ANKK1
ARK5 = tested on: T3, ARK5
T3 construct: gene NUAK1

ASK1 = tested on: T4, ASK1
T4 construct: gene MAP3K5

ASK2 = tested on: T5, ASK2
T5 construct: gene MAP3K6

AURKA = tested on: AURKA
AURKB = tested on: AURKB
AURKC = tested on: AURKC
AXL = tested on: AXL
BIKE = tested on: T6, BIKE
T6 construct: gene BMP2K

BLK = tested on: BLK
BMPR1A = tested on: BMPR1A
BMPR1B = tested on: BMPR1B
BMPR2 = tested on: BMPR2
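Note: KINOMEscan kinase panel screen.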

SMILES	%Inh (ADCK4) [%]	%Inh (AKT1) [%]	%Inh (AKT2) [%]	%Inh (AKT3) [%]	%Inh (ALK) [%]	%Inh (AMPK-alpha1) [%]	%Inh (AMPK-alpha2) [%]	%Inh (ANKK1) [%]	%Inh (ARK5) [%]	%Inh (ASK1) [%]	%Inh (ASK2) [%]	%Inh (AURKA) [%]	%Inh (AURKB) [%]	%Inh (AURKC) [%]	%Inh (AXL) [%]	%Inh (BIKE) [%]	%Inh (BLK) [%]	%Inh (BMPR1A) [%]	%Inh (BMPR1B) [%]	%Inh (BMPR2) [%]
COc1ccc(Nc2nccc(N3CCC(NC(=O)Nc4cccc(OC)c4)C3)n2)cc1 (centres unmarked) [GSK1379742]	14	0	0	0	25	1	0	0	25	5	13	0	53	10	0	13	37	0	0	12
CN(C)Cc1ccc(-c2ccc3c(Nc4ccc(Oc5ccccn5)cc4)ccnc3c2)o1 [GW567148]	0	0	0	0	22	8	0	0	18	0	0	0	81	51	2	17	91.5	0	0	28
Nc1ncnc2c1nc(-c1ccccc1)n2-c1ccccc1 [SKF-97293]	0	2	3	16	52	23	31	29	0	0	29	24	47	0	14	4	0	8	17	46
O=C(Nc1cccc(-c2nn3ccccc3c2-c2ccnc(Nc3cccc(C(F)(F)F)c3)n2)c1)c1c(F)cccc1F [GSK292658]	0	0	8	2	0	0	13	13	12	2	2	2	0	49	12	0	94	0	0	22
FC(F)(F)c1ccc(/C=C/c2cncnc2Nc2ccc3[nH]c(Cc4ccccc4)nc3c2)cc1 [GW709199]	0	0	0	0	23	0	3	0	6	0	0	0	5	0	0	0	3	4	0	0
c1ccc(Oc2ccc(Nc3ccnc4cc(-c5ccc(CNCCN6CCOCC6)o5)ccc34)cc2)nc1 [GW567145]	31	0	10	0	0	0	0	34	44	0	0	22	71	9	0	0	86	0	0	14
CN1CCN(Cc2cccc(-c3ccc4c(Nc5ccc(Oc6ccccc6)cc5)ccnc4c3)c2)CC1 [GW578342]	9	0	11	0	23	8	0	6	0	0	0	6	0	9	17	1	94.8	0	0	8
CCn1c(-c2nonc2N)nc2c(C#CC(C)(C)O)nc(OC[C@H](N)c3ccccc3)cc21 [GSK943949]	0	95.8	98.8	95.8	19	0	3	0	18	0	0	37	0	4	13	19	0	0	9	1
Cc1ccc(C(=O)N2CC[C@@H](O)C2)cc1-n1c(C)cc(OCc2ccc(F)cc2F)c(Br)c1=O	66	0	0	0	0	2	0	0	0	0	0	0	0	0	0	0	70	0	54	0
COc1cc(Nc2nccc(N3CCC(NC(=O)c4cc5ccccc5s4)C3)n2)cc(OC)c1OC (centres unmarked) [GSK1379760]	26	1	8	0	19	45	30	12	17	20	100	59	68	86	14	70	100	0	0	13
COc1cccc(NC(=O)NC2CCN(c3ccnc(Nc4cc(OC)c(OC)c(OC)c4)n3)C2)c1 (centres unmarked) [GSK1379763]	59	0	7	0	45	0	0	40	18	0	11	75	55	89	13	78	0	0	0	8
COc1cc2c(cc1OCCN1CCNCC1)ncc1c3ccc(C#N)cc3[nH]c21	5	0	0	0	26	15	4	37	22	0	16	21	65	9	32	97.8	0	12	22	19
Fc1ccc(-c2ncn(C3CCNCC3)c2-c2ccnc(Oc3ccc(-c4ccccc4)cc3)n2)cc1 [SB-245391]	0	20	31	15	39	7	20	7	1	23	12	53	39	0	18	0	20	18	2	46
COc1cc(Nc2nccc(N3CCC(NC(=O)Nc4cccc(C(C)=O)c4)C3)n2)cc(OC)c1OC (centres unmarked) [GSK1379753]	55	0	0	0	44	0	0	41	27	0	0	83	57	77	0	74	9	0	0	9
COCCOCCOc1cc2ncc3c4ccc(C#N)cc4[nH]c3c2cc1OC	0	5	0	0	0	30	1	63	12	6	0	51	83	62	44	100	21	0	0	0
COc1ccc(CNC(=O)NC2CCN(c3ccnc(Nc4ccc(F)cc4)n3)CC2)cc1 [GSK1379788]	49	0	0	0	20	0	0	0	5	0	0	34	26	5	0	0	3	0	0	5
